A short description of test [1]: reducers of endogenous Her2 protein level, primary screen, SKBR3 breast tumor cells, AlphaScreen, ATP viability (AID 461;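 active means Her2 level under about 52% in both replicate screens, with viability over 70% of control, limit read from the data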;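 on Her2 level: lower value means less Her2 protein in the cells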;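 on viability: percent of carrier control wells set as 100% viability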). The following applies: 18-24 h, measured here: SKBR3 viability, ATP luminescence, at 10 µM. (Bead proximity is the source of the signal in Alpha formats.)
For test [2], the target named is Receptor tyrosine-protein kinase erbB-2 (Homo sapiens) (UniProt P04626). The test is described as above. The following applies: 18-24 h, at 10 µM, stronger effect = lower value.
Chain of Receptor tyrosine-protein kinase erbB-2 (Homo sapiens) (P04626 whole entry, looked up): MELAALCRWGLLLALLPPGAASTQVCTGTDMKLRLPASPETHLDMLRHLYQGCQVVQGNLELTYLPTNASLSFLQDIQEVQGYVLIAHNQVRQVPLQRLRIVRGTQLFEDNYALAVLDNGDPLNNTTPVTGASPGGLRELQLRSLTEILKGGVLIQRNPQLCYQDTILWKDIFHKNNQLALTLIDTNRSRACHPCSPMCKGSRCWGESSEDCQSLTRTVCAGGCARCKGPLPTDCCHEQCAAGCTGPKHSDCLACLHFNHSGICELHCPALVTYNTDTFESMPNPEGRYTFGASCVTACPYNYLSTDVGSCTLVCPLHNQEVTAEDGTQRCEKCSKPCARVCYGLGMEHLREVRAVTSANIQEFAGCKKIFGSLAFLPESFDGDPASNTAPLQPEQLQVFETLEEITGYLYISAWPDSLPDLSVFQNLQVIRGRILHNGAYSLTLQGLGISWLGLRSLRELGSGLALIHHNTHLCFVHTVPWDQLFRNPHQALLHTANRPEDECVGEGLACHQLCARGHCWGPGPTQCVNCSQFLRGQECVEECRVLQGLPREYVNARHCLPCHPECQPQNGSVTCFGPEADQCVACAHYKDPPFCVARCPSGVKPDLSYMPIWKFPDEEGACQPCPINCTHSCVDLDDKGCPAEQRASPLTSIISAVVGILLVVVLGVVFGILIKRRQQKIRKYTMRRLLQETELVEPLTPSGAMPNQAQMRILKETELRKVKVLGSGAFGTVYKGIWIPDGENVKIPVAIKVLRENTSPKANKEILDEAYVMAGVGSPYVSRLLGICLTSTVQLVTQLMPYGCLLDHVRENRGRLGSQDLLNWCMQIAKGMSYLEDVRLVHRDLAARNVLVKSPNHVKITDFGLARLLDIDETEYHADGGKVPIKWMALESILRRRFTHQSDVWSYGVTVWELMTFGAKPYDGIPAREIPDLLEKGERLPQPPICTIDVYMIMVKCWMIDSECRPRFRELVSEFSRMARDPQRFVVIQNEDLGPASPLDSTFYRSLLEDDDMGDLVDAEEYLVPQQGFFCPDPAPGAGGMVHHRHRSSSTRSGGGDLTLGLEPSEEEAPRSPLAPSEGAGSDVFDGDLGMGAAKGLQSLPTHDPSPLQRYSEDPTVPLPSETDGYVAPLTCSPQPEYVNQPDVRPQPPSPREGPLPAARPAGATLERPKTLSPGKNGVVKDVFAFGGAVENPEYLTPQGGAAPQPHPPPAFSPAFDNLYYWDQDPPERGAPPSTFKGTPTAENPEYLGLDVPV
A short description of test [3]: SK-BR-3 cell growth inhibitors, pilot screen, 24 h, human (AID 572;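 active means viability at or below 10% of carrier control in both of two separate runs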;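 further: compound exposure lasted between 18 and 24 h rather than exactly 24 h; 100% = carrier-treated control wells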). Conditions: SK-BR-3 viability, CellTiter-Glo luminescence, at 10 µM, stronger effect = lower value. In general terms: ATP-based viability assays read luminescence as a measure of living cells.
Test [4] can be described thus: HUVEC growth inhibition – cell-based, human, primary screen (AID 575;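 active means viability at or below 30% in both replicate assays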;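 further: 100% = median of untreated cell wells with 0.1% DMSO on each plate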). The following applies: HUVEC proliferation, CellTiter-Glo luminescence, 72 h; at 10 µM; stronger effect = lower value.
Test [5] in a line: growth inhibitors of H69AR lung tumor, primary screen, human, duplicate replicates (AID 580;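 active means viability at or under a set limit in both replicates, limit being median viability minus 3 SD, cut at about 48% in these data, passing the limit was not always enough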;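 further: 100% = mean luminescence of untreated wells and 0% = no signal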). Conditions: H69AR lung tumor cells viability, ATP luminescence, 72 h; at 10 µM; stronger effect = lower value.
Test [6] is described as follows: reversal of MRP1-mediated doxorubicin resistance, pilot screen, H69AR cells, doxorubicin co-treatment (AID 601;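 active means viability loss from added drug above about 55%, and viability with drug at most 40%, in both replicates, limit read from the data, passing the limit was not always enough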). Conditions: CellTiter-Glo, 72 h, at 10 µM; for differential viability (reversal): stronger effect = higher value.
The nature of test [7]: 384-well plate pilot, post-Golgi transport modulator project, inhibition of yeast transport mutant growth (AID 636; in the data active means inhibition above about 31%). Conditions: absorbance 615 nm, about 18 h, stronger effect = higher value.
Test [8] in a line: growth suppression of yeast trafficking mutant, preliminary HTS, modulators of trafficking downstream of Golgi apparatus project, 1536-format plate, OD 615 nm (AID 637; in the data active means inhibition above about 30%). The following applies: yeast transport mutant growth, absorbance 615 nm, 18 h; stronger effect = higher value.
A short description of test [9]: OD615 S. cerevisiae growth inhibition, permissive medium, pilot counter-assay, permissive growth control for S. cerevisiae lifespan shortening project (AID 705;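 active means growth inhibition above 25% in both replicates, a cutoff set 3 SD above the mean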). The following applies: OD615, 24 h, at 10 µM, stronger effect = higher value.
Test [10] in a line: Restrictive medium S. cerevisiae growth inhibition, OD615, pilot screen of yeast lifespan reduction project, restrictive growth control (AID 706;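 active means growth inhibition above a set limit, 3 SD over mean compound inhibition, in both replicates, cut at about 43% in these data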;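 further: modified DeaD lifespan yeast strain shifted to restrictive glucose medium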). Conditions: OD615, 48 h, at 10 µM, stronger effect = higher value.
Test [11] can be described thus: viability gain of MRP-1-high H69AR cells under doxorubicin, pilot screen, MRP-1 activator project, CellTiter-Glo, duplicate (AID 807;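 active means viability increase at or above a cutoff of the median across tested compounds plus 3 SD, cut at about 8.5% in these data, passing the limit was not always enough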;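 further: compound pretreatment 18-22 h then 72 h combined with doxorubicin; 0% = doxorubicin alone and 100% = vehicle without doxorubicin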). Conditions: H69AR viability with doxorubicin, CellTiter-Glo luminescence; at 10 µM; stronger effect = higher value.
The nature of test [12]: growth suppression of beta-catenin knockout HCT116, pilot screen, human colon tumor cells (AID 823;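 active means cell viability at or below a set limit in both duplicate runs, the limit being the all-compound median minus 4 SD, cut at about 23% in these data, passing the limit was not always enough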;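 further: 0% = wells killed by 20 µM Hyamine and 100% = untreated DMSO cell wells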). The following applies: CellTiter-Glo, 60 h, at 10 µM, stronger effect = lower value.
Test [13] is described as follows: growth suppression of PTEN-deleted HCT116, pilot screen, cell-based, HCT116 clonal line, CellTiter-Glo (AID 824;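 active means viability at or below 27.92% in each of two runs, the all-compound median minus 4 SD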;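 further: 0% = 20 µM Hyamine control and 100% = vehicle cell control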). Conditions: 60 h, at 10 µM, stronger effect = lower value.
The nature of test [14]: inhibitors of the yeast RAM network, pilot screen, dse1pr::URA3 reporter, 5-FOA selection (AID 869).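 Further: 0% = DMSO wells with no growth and 100% = 10 µM 1-NA-PP1 with full growth; RAM network block rescues cells from 5-FOA so hits raise OD615 growth.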 The following applies: S. cerevisiae dse1pr::URA3 5-FOA growth, OD615, 2 d; at 10 µM; stronger effect = higher value; strain carries analog-sensitive mutant Cbk1 kinase.
Test [15] in a line: RAM signaling pathway blockade in yeast – S. cerevisiae, Pdr1DBD-CYC8 efflux-inhibited sensitized strain, primary screen (AID 1298;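 active means RAM network inhibition above 8.4% in each of two replicates, 3 SD over the compound average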;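 further: 0% = DMSO untreated cells without growth and 100% = 10 µM 1-NA-PP1 full growth; higher means more yeast growth rescued from 5-FOA killing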). The following applies: S. cerevisiae cbk1-as DSE1-URA3 strain, 5-FOA growth OD615, 2 d; at 50 µM; stronger effect = higher value.
Setting [16] is: H69AR cells + 2 uM doxorubicin, measured here: viability with 2 uM doxorubicin, stronger effect = lower value.
Setting [17] is: H69AR cells, compound alone cytotoxicity.

Inconclusive results are not listed. Active and inactive are the calls of the source.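 How the source made its calls, unless noted: active means inhibition over a set limit, the all-compound mean plus 3 SD, in both replicate runs; inconclusive means over that limit in just one replicate run; inactive means at or under that limit in both runs.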

The term viability denotes a read-out of living cells in per cent, often relative to untreated cells. As a reminder, the inhibition is the change of the read-out against control, counted positive when it falls. For `Nc1cc(N)cc(-c2nc3ccccc3o2)c1`, the viability is 100% in test [1]; 100% (inactive) in [3]; 87.3% (inactive) in test [4]; 93.7% (inactive) in test [5]; 74.7% in test [6] (setting [16]); 93.7% in test [6] (setting [17]). For the same compound, the viability in test [12] was 100% (inactive); in test [13], 95.4% (inactive). In addition, the Her2 level in test [2] is 106% (inactive). Further, in test [6] (H69AR cells + 2 uM doxorubicin), the differential viability (reversal) is 19.1% (inactive). Further, the inhibition in test [7] is -2.4% (inactive); in test [8], 3.17% (inactive); in [14], 2.14% (inactive). Moreover, the growth inhibition was 1.61% (inactive) in test [9] and 6.39% (inactive) in test [10]. Further, the viability increase in test [11] is -0.39% (inactive). Besides, the RAM network inhibition in test [15] was 0.61% (inactive).
With `COc1cc(OC)c2c(c1)OC(c1ccc(OC)c(OC)c1)C(O)C2=O` (stereo not given), the viability in test [1] was 90.5%; in [3], 90.5% (inactive); in test [4], 112% (inactive); in [5], 90.9% (inactive); in test [6] (setting [16]) it was 78%; in [6] (setting [17]), 90.9%. The viability is 101% (inactive) in test [12] and 100% (inactive) in [13]. Also, the Her2 level in test [2] was 79% (inactive). Besides, in test [6] (H69AR cells + 2 uM doxorubicin), the differential viability (reversal) was 12.9% (inactive). Further, the inhibition was -2.67% (inactive) in [7], 0.82% (inactive) in test [8] and 2.65% (inactive) in [14]. The growth inhibition in test [9] was -13.6% (inactive); in test [10], -14.9% (inactive). The viability increase in [11] was -1.91% (inactive). Further, in test [15], the RAM network inhibition is 2.25% (inactive).
Regarding `CC(OC(=O)C1CC=CCC1C(N)=O)C(Cl)=C(Cl)Cl` (stereo not given), the viability was 88% in [1]; 88% (inactive) in test [3]; 80.8% (inactive) in test [4]; 93.7% (inactive) in [5]; 86.5% in test [6] (setting [16]); 93.7% in test [6] (setting [17]). Further, the viability in test [12] was 103% (inactive); in test [13], 105% (inactive). Moreover, in test [2], the Her2 level is 105% (inactive). Also, in test [6] (H69AR cells + 2 uM doxorubicin), the differential viability (reversal) is 7.14% (inactive). Moreover, the inhibition in test [7] was 6.1% (inactive); in test [8] it was 1.31% (inactive); in test [14], 0.055% (inactive). The growth inhibition in test [9] is -2.97% (inactive); in [10], -1.67% (inactive). Also, the viability increase in test [11] is 0.52% (inactive). For the same compound, the RAM network inhibition in [15] was 2.45% (inactive).
Take `CC(=O)c1sc(NC(=O)C2COc3ccccc3O2)nc1C` (stereo not given): the viability is 102% in test [1]; 102% (inactive) in test [3]; 80.7% (inactive) in test [4]; 89.2% (inactive) in [5]; 77.8% in [6] (setting [16]); 89.2% in test [6] (setting [17]). The viability in test [12] was 99.4% (inactive); in test [13], 99% (inactive). In [2], the Her2 level was 97.5% (inactive). Further, the differential viability (reversal) in test [6] (H69AR cells + 2 uM doxorubicin) is 11.4% (inactive). Moreover, the inhibition in test [7] was 4.1% (inactive); in test [8], 3.5% (inactive); in [14] it was 0.05% (inactive). In addition, the growth inhibition in [9] was -8.75% (inactive); in test [10], -3.37% (inactive). In test [11], the viability increase is -1.12% (inactive). Also, in test [15], the RAM network inhibition is -0.31% (inactive).
Consider `CCCc1cc(C(=O)Nc2sc(C)c(C)c2C(=O)OCC)no1`, for which the viability is 86% in [1]; 86% (inactive) in [3]; 85.8% (inactive) in test [4]; 92.6% (inactive) in [5]; 92% in [6] (setting [16]); 92.6% in [6] (setting [17]). Besides, the results for the viability in test [12] and in test [13] were 102% (inactive) and 97.9% (inactive), respectively. For the same compound, the Her2 level in test [2] was 79% (inactive). Moreover, the differential viability (reversal) in test [6] (H69AR cells + 2 uM doxorubicin) was 0.625% (inactive). Further, the inhibition in test [7] is -1.79% (inactive); in test [8] it was 1.17% (inactive); in test [14], 3.55% (inactive). In addition, the figures for the growth inhibition in [9] and in test [10] were -10.7% (inactive) and 2.83% (inactive), respectively. Moreover, in test [11], the viability increase was 2.07% (inactive). Also, in [15], the RAM network inhibition was 7.13% (inactive).
In the case of `Cc1cccc(OCc2nc(C#N)c(NCCN(C)C)o2)c1`, the viability in test [1] was 97%; in test [3], 97% (inactive); in [4], 79.7% (inactive); in test [5], 84.8% (inactive); in [6] (setting [16]), 87.3%; in test [6] (setting [17]) it was 84.8%. Moreover, the figures for the viability in [12] and in test [13] were 102% (inactive) and 103% (inactive), respectively. For the same compound, in test [2], the Her2 level is 81.5% (inactive). The differential viability (reversal) in [6] (H69AR cells + 2 uM doxorubicin) is -2.44% (inactive). For the same compound, the inhibition is -2.4% (inactive) in test [7], -2.46% (inactive) in [8] and 0.445% (inactive) in [14]. Moreover, the growth inhibition in test [9] is -4.31% (inactive); in [10], 1.57% (inactive). Further, the viability increase in test [11] was -3.62% (inactive). For the same compound, the RAM network inhibition in test [15] is 3.81% (inactive).
Regarding `O=C(NCCCN1CCOCC1)c1ccc(CS(=O)(=O)c2c(Cl)cccc2Cl)o1`, the viability in [1] is 90.5%; in test [3], 90.5% (inactive); in [4], 88.8% (inactive); in [5], 92.3% (inactive); in test [6] (setting [16]), 94.3%; in test [6] (setting [17]), 92.3%. Moreover, the viability is 101% (inactive) in test [12] and 92.3% (inactive) in test [13]. Moreover, in test [2], the Her2 level is 102% (inactive). Moreover, in [6] (H69AR cells + 2 uM doxorubicin), the differential viability (reversal) is -2.01% (inactive). Besides, the inhibition in test [7] is -0.67% (inactive); in test [8] it was -0.5% (inactive); in test [14], 1.61% (inactive). Also, the growth inhibition is -11.8% (inactive) in [9] and -17.8% (inactive) in [10]. Further, the viability increase in test [11] was -1.26% (inactive). For the same compound, the RAM network inhibition in test [15] is 5% (inactive).
Turning to `COCCNC(=O)c1cc(-c2cccs2)on1`, the viability in test [1] was 97%; in test [3], 97% (inactive); in test [4] it was 84.9% (inactive); in [5], 84.7% (inactive); in test [6] (setting [16]), 61.1%; in [6] (setting [17]) it was 84.7%. Further, the viability is 67.3% (inactive) in test [12] and 70.6% (inactive) in test [13]. In addition, the Her2 level in [2] was 77.5% (inactive). Besides, the differential viability (reversal) in test [6] (H69AR cells + 2 uM doxorubicin) was 23.6% (inactive). Besides, the inhibition in [7] was -0.64% (inactive); in test [8], -4.17% (inactive); in test [14], 0.105% (inactive). Besides, the growth inhibition was -0.235% (inactive) in [9] and 2.31% (inactive) in test [10]. For the same compound, in test [11], the viability increase is -7.54% (inactive). In addition, the RAM network inhibition in test [15] was 3.61% (inactive).
Consider `COc1ccc(S(=O)(=O)Cc2ccc(C(=O)NCCc3ccc(S(N)(=O)=O)cc3)o2)cc1`, for which the viability in test [1] is 94.5%; in [3] it was 94.5% (inactive); in test [4], 91.6% (inactive); in test [5] it was 91.7% (inactive); in [6] (setting [16]) it was 79.6%; in [6] (setting [17]) it was 91.7%. Besides, the figures for the viability in test [12] and in test [13] were 102% (inactive) and 99.1% (inactive), respectively. In addition, in [2], the Her2 level was 114% (inactive). Moreover, the differential viability (reversal) in test [6] (H69AR cells + 2 uM doxorubicin) was 12.1% (inactive). Further, the inhibition in [7] is -4.13% (inactive); in test [8], -2.67% (inactive); in test [14], 0.71% (inactive). The growth inhibition in [9] was -0.09% (inactive); in [10], -4.47% (inactive). For the same compound, in [11], the viability increase was 0.71% (inactive). For the same compound, the RAM network inhibition in test [15] was 0.1% (inactive).
In the case of `CC(C)(C)SCCNC(=O)COc1ccccc1`, the viability in test [1] was 112%; in test [3] it was 112% (inactive); in test [4] it was 88.4% (inactive); in test [5], 96.8% (inactive); in [6] (setting [16]), 85%; in test [6] (setting [17]) it was 96.8%. Besides, the viability in test [12] was 95.7% (inactive); in test [13], 96.6% (inactive). In [2], the Her2 level was 88.5% (inactive). Also, the differential viability (reversal) in [6] (H69AR cells + 2 uM doxorubicin) is 11.8% (inactive). Moreover, the inhibition in test [7] was -6.22% (inactive); in test [8] it was 4% (inactive); in test [14] it was 1.81% (inactive). The growth inhibition was -2.07% (inactive) in [9] and 4.92% (inactive) in test [10]. In addition, the viability increase in test [11] is 0.03% (inactive). Further, the RAM network inhibition in [15] is 2.63% (inactive).

The record behind these values is PubChem BioAssay.
